This passage reports binding signal results from paper PMC7862700, “An all-to-all approach to the identification of sequence-specific readers for epigenetic DNA modifications on cytosine”.

Holding throughout (experiment): DAPPL (digital affinity profiling via proximity ligation, sequencing); 10 mM Tris-HCl pH 7.5, 50 mM NaCl, 1 mM DTT, 4% glycerol, room temperature, 30 min; GST-TFs on glutathione beads, 16-mer random dsDNA library, 0.1% formaldehyde crosslink after washing; high values mean tight binding
Details in all cases: protein: recombinant; tags: N-terminal GST; dsDNA, one strand shown

For one test, the target named is T1, FLI1 (Homo sapiens, UniProt Q01543 1-452).
T1 sequence: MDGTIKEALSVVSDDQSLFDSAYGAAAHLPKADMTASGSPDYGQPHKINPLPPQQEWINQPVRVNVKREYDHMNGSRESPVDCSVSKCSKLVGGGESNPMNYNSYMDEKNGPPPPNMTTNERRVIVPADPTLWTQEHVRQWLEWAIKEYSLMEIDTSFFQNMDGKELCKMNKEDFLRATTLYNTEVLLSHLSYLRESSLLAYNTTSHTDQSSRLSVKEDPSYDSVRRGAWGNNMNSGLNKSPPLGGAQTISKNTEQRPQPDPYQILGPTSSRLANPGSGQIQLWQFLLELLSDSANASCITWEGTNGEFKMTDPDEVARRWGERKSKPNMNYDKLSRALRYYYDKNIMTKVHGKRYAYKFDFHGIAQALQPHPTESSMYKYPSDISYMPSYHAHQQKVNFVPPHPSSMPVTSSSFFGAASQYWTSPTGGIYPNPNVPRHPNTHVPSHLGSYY
The method, boiled down: (§1)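 Binding signal is each hexamer's read frequency for a factor divided by its frequency in the tag-only sample. The factors were GST-fused human transcription factors from yeast, captured on glutathione beads, DNA-barcoded and pooled with that sample. Pools were incubated with 200 nmole of a random double-stranded 16-mer DNA library in Tris/NaCl/DTT/glycerol buffer at room temperature for 30 min, then washed, crosslinked with 0.1% formaldehyde, proximity-ligated with BsaI/T4 ligase (1 h, 37 °C), PCR-amplified and sequenced on an Illumina NextSeq500.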

The target in a further test is T2, ELK1 (Homo sapiens, UniProt P19419 1-428).
T2 sequence: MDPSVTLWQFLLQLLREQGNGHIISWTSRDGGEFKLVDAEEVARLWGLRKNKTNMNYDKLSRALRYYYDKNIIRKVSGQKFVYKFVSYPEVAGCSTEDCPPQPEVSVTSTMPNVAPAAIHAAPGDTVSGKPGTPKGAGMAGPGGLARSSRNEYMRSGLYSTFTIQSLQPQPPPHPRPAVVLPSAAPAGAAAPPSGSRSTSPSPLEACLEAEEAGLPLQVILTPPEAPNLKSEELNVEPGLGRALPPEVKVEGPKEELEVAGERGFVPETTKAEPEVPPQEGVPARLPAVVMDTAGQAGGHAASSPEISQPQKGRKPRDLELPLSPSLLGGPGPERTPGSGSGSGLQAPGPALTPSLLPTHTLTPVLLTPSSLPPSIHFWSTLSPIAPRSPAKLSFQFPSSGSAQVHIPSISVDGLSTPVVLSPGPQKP
The method, boiled down:
as §1

The next test deals with T3, GABPA (Homo sapiens, UniProt Q06546 1-454).
T3 sequence: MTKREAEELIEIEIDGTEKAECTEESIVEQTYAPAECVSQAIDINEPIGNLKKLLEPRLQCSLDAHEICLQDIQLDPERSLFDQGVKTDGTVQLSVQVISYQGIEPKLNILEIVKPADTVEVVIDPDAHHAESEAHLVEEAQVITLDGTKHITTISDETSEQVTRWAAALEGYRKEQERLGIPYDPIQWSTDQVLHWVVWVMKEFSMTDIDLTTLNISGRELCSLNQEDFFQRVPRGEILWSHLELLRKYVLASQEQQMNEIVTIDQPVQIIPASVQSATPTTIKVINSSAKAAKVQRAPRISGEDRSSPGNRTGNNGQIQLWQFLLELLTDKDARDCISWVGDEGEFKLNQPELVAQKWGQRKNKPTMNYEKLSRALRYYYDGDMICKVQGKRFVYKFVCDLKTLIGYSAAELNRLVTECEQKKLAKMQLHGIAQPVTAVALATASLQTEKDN
The method, boiled down:
as §1

A further test addresses T4, ERG (Homo sapiens, UniProt P11308 1-479).
T4 sequence: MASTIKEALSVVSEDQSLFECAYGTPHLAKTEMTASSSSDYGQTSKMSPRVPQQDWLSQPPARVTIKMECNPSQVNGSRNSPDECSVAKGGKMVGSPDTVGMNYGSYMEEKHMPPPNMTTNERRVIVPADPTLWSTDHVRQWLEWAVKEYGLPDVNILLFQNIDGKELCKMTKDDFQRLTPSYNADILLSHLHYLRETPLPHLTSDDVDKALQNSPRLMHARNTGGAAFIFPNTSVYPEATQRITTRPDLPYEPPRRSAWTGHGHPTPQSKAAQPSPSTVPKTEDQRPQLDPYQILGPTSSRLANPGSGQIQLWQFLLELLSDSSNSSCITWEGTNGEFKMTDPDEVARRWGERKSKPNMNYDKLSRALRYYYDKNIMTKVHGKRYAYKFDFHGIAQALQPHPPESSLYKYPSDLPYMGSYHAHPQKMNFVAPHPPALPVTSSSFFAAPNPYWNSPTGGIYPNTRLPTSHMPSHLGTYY
The method, boiled down: as §1

In the next test the target is ELF1 (Homo sapiens, UniProt P32519 1-619). The method, boiled down:
as §1

For the next test, the target named is T5, EHF (Homo sapiens, UniProt Q9NZC4 1-300).
T5 sequence: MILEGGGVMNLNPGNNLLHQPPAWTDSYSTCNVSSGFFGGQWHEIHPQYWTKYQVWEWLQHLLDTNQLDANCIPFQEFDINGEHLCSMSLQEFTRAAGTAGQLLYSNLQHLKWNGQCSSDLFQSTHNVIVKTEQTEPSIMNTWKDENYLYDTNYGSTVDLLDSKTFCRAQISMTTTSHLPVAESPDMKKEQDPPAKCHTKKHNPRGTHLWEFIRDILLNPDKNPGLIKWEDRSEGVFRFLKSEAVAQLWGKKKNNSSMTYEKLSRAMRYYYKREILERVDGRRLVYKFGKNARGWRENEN
The method, boiled down: as §1

Another test has as its target SPIB (Homo sapiens, UniProt Q01892 1-262). The method, boiled down:
as §1

The next test has as its target T6, FEV (Homo sapiens, UniProt Q99581 1-238).
T6 sequence: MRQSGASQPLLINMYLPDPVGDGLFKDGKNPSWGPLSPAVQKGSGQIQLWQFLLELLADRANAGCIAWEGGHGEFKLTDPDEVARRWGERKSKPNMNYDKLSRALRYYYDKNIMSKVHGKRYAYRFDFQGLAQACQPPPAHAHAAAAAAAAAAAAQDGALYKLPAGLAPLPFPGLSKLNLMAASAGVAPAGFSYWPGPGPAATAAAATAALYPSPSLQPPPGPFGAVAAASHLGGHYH
The method, boiled down:
as §1

The target in a further test is ETV5 (Homo sapiens, UniProt P41161 1-510). The method, boiled down:
as §1

For the next test, the target named is T7, SPIC (Homo sapiens, UniProt Q8N5J4 1-248).
T7 sequence: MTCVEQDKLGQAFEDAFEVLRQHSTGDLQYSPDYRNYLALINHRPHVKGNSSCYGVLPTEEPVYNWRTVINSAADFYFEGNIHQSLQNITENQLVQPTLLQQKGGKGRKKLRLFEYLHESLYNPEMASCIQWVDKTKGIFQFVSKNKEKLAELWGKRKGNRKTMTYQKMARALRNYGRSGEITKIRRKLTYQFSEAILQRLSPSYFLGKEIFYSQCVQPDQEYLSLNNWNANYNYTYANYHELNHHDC
The method, boiled down: as §1

In a further test the target is ELF4 (Homo sapiens, UniProt Q99607 1-663). The method, boiled down: as §1
Another test deals with T8, ELK4 (Homo sapiens, UniProt P28324-2 1-405).
T8 sequence: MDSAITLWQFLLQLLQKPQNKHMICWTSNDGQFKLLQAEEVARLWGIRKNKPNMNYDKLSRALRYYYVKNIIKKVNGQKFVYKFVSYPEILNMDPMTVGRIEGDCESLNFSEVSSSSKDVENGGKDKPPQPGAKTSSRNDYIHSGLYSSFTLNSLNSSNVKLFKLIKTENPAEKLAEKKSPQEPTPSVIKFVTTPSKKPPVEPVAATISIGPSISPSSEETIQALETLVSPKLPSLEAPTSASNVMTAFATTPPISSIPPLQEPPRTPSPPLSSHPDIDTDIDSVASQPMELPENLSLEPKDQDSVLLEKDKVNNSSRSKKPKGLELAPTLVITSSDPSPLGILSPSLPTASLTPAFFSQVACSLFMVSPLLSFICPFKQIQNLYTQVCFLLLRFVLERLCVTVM
The method, boiled down:
as §1

Another test concerns the target T9, ETV2 (Homo sapiens, UniProt O00321 1-342).
T9 sequence: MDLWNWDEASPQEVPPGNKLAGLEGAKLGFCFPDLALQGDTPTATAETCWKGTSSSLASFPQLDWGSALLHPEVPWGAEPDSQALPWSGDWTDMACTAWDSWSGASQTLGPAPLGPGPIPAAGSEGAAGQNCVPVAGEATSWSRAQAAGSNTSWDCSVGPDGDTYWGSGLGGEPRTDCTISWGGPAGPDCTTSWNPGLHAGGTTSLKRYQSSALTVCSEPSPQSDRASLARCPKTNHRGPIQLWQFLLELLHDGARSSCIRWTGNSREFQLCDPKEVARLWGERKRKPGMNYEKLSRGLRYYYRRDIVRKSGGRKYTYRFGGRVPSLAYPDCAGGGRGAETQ
The method, boiled down: as §1

The next test addresses T10, ELF3 (Homo sapiens, UniProt P78545 1-371).
T10 sequence: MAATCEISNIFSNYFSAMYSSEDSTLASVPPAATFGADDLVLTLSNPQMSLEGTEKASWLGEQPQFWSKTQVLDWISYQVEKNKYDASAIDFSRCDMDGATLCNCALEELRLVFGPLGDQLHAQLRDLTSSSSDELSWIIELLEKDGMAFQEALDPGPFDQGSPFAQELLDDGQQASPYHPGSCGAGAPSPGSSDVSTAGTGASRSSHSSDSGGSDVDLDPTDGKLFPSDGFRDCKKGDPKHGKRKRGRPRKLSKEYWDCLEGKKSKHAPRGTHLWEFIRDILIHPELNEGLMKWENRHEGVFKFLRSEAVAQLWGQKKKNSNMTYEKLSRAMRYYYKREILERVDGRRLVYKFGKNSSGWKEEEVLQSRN
The method, boiled down:
as §1

In the next test the target is CRX (Homo sapiens, UniProt O43186 1-299). The method, boiled down:
as §1

A further test addresses ETV1 (Homo sapiens, UniProt P50549 1-477). The method, boiled down:
as §1

ETV1, sequence (P50549 whole entry): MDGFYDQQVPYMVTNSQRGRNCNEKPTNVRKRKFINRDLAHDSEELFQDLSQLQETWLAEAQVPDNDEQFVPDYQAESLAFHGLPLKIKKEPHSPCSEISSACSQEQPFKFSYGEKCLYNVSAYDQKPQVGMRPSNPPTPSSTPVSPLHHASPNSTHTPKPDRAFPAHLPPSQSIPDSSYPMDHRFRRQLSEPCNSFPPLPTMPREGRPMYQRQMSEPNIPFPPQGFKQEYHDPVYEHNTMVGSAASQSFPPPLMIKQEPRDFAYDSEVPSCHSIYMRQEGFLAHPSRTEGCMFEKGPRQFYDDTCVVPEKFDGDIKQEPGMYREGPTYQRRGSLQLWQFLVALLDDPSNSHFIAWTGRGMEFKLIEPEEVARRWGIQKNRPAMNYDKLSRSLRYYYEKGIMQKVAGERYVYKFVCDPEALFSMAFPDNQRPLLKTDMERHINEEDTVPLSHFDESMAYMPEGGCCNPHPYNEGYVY
ETV5, sequence (P41161 whole entry): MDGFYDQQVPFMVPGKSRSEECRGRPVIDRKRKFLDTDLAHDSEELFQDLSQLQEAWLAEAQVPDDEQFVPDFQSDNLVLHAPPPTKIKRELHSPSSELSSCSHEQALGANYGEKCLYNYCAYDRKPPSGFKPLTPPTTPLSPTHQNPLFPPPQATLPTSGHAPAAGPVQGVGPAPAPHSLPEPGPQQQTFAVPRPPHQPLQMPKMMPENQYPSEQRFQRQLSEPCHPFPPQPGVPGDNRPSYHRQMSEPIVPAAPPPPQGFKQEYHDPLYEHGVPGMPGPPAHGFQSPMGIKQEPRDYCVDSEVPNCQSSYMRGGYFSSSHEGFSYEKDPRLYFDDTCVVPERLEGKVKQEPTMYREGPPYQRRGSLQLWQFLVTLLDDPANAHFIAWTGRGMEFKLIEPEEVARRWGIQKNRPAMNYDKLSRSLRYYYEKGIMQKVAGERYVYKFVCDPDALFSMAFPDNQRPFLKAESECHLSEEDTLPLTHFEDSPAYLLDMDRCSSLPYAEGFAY
CRX, sequence (O43186 whole entry): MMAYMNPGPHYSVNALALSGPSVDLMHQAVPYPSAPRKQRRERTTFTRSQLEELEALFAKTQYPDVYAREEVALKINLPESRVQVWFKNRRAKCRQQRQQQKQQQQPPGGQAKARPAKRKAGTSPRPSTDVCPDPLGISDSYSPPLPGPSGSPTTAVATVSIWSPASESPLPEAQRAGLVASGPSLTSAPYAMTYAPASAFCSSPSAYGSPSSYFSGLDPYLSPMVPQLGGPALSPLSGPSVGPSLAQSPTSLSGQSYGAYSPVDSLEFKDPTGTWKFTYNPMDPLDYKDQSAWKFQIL
SPIB, sequence (Q01892 whole entry): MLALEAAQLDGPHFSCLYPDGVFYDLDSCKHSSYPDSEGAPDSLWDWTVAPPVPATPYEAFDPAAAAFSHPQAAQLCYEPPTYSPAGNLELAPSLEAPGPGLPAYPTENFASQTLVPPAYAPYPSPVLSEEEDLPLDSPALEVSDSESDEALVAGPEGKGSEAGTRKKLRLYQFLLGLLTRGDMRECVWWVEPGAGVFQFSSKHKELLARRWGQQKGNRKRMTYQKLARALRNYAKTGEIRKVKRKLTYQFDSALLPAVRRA
ELF4, sequence (Q99607 whole entry): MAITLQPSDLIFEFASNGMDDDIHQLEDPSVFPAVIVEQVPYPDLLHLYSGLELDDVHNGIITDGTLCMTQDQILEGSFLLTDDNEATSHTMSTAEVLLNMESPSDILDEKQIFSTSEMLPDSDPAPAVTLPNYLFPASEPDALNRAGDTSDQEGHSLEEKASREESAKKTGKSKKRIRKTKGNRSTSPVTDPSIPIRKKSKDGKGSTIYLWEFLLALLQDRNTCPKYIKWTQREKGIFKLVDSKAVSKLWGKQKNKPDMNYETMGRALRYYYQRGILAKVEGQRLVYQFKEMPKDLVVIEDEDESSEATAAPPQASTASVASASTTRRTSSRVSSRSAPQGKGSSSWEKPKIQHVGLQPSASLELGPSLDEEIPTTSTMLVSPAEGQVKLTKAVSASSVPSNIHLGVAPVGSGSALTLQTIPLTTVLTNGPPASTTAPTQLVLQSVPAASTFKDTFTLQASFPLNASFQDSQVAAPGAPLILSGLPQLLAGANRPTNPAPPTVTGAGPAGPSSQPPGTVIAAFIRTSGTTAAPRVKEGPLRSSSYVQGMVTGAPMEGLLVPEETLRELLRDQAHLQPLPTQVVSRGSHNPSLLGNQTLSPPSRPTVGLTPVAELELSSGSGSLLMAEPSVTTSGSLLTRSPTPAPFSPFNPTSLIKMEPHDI
ELF1, sequence (P32519 whole entry): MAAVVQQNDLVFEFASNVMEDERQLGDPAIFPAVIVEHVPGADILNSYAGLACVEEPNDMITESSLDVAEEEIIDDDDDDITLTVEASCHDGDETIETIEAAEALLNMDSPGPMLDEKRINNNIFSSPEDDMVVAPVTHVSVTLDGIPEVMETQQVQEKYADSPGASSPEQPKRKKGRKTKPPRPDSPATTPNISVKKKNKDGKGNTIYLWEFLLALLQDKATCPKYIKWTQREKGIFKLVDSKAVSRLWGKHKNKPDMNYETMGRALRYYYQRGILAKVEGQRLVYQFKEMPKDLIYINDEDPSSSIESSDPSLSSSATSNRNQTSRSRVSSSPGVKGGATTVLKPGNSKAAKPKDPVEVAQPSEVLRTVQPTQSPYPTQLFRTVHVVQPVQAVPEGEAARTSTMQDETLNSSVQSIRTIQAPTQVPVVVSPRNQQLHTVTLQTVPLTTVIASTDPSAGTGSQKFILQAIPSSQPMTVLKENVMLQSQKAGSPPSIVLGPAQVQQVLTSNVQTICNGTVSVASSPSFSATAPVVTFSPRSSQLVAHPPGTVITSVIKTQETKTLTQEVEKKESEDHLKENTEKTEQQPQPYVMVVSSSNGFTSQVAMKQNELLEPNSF

Regarding GGTGTT, the binding signal with FLI1 was 1.07 fold enrichment (6-mer frequency, TF over GST control); in the test with ELK1 it was 1.13 fold enrichment (6-mer frequency, TF over GST control); with GABPA, 1.11 fold enrichment (6-mer frequency, TF over GST control); with ERG it was 1.08 fold enrichment (6-mer frequency, TF over GST control); with ELF1 it was 1.09 fold enrichment (6-mer frequency, TF over GST control); with EHF, 1.04 fold enrichment (6-mer frequency, TF over GST control). The binding signal in the test with SPIB is 1.02 fold enrichment (6-mer frequency, TF over GST control); with FEV, 1 fold enrichment (6-mer frequency, TF over GST control); in the test with ETV5, 1.09 fold enrichment (6-mer frequency, TF over GST control); in the test with SPIC it was 1.09 fold enrichment (6-mer frequency, TF over GST control); with ELF4, 1.09 fold enrichment (6-mer frequency, TF over GST control); with ELK4 it was 1.13 fold enrichment (6-mer frequency, TF over GST control). The binding signal was 1.13 fold enrichment (6-mer frequency, TF over GST control) with ETV2; 1.03 fold enrichment (6-mer frequency, TF over GST control) in the test with ELF3; 1.01 fold enrichment (6-mer frequency, TF over GST control) with CRX; 1.04 fold enrichment (6-mer frequency, TF over GST control) with ETV1.
